ZTA DNA inh – blocks Epstein-Barr virus ZTA, an EBNA-1 counter-screen | P03206 | ZTA-DNA binding, fluorescence polarization | inhibition, % at 11 µM | 0.15% of 320,000 active | AID 2234; in the data active means inhibition above about 33%
LYPLA1 inh – LYPLA1 (human) inhibition in PME1 counter-screen. O75608. recombinant LYPLA1, FP-Rh probe fluorescence polarization. inhibition, % at 5.9 µM. 0.16% of 320,000 active. AID 2174;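 active means inhibition above the mean of all tested compounds plus 3 SD, set per campaign, cut at about 14% in these data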;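 further: inhibitors block serine hydrolase probe labeling of LYPLA1 so polarization falls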
PREPL inh – inhibitors of human prolyl oligopeptidase-like enzyme PREPL | inhibition, % at 5.96 µM | recombinant PREPL, fluorescence polarization activity-based probe | 0.68% of 320,000 active; in the data active means inhibition above about 43%
Target sequence (Q4J6C6 whole entry, looked up): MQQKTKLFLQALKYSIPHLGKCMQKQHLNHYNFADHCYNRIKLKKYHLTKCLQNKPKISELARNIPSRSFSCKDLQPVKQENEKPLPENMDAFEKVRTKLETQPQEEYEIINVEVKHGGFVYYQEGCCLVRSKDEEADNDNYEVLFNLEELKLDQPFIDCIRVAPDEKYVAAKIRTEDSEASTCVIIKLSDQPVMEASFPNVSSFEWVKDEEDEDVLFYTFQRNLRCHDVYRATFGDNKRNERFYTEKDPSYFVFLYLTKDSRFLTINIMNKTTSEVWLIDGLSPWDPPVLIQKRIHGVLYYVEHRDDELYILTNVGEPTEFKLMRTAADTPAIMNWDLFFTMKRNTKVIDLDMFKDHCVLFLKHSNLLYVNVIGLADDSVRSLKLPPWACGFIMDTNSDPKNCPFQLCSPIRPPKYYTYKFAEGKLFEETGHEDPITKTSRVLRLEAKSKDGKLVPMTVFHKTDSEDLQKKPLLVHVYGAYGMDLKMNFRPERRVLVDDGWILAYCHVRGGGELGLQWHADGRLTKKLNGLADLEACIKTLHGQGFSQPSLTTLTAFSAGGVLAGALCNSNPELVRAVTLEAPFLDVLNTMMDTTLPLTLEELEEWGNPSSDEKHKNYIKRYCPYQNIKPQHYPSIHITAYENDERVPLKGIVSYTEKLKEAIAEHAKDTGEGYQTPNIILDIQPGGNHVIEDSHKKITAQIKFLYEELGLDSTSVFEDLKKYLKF
LYPLA2 counter – blocks human lysophospholipase 2, a PME1 counter-screen; O95372; recombinant LYPLA2, FP-Rh probe fluorescence polarization; inhibition, % at 5.9 µM; 0.38% of 320,000 active;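 active means inhibition above the screen-wide mean plus 3 SD, limit set per campaign, cut at about 26% in these data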
EBNA-1 inhibitor – blocks EBNA-1 binding to DNA | AID 1950 | inhibition, % at 14.8 µM | EBNA-1 DNA binding, fluorescence polarization | 0.34% of 300,000 active; in the data active means inhibition above about 28%
EBNA-1 inh conf – EBNA-1 (EBV) inhibition, confirmation. AID 2292. inhibition, % at 14.8 µM. shares compounds with EBNA-1 inhibitor. Recombinant EBNA-1 DBD, Cy5-DNA fluorescence polarization. 35% of 830 active;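 active means mean inhibition across replicates above a set limit taken from the earlier primary screen, cut at about 28% in these data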
ZTA DNA inh trip – blocks Epstein-Barr virus ZTA in triplicate, EBNA-1 counter-screen | Zta-ZRE DNA binding, Cy5 fluorescence polarization | 830 tested, under 10 active | AID 2328 | inhibition, % at 11.1 µM | shares compounds with EBNA-1 inhibitor;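 active means mean inhibition over triplicates above a set limit taken from the primary EBNA-1 screen, cut at about 37% in these data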;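 further: purified full length Zta protein with Cy5 labeled ZRE DNA probe; inhibitors lower polarization by freeing the labeled DNA probe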
Numbers stand for hits; i = inactive; nt = no result shown. Sampled rows, rich in hits. Any-hit rate of the full collection: about 1.3%.

SMILES	ZTA DNA inh	LYPLA1 inh	PREPL inh	LYPLA2 counter	EBNA-1 inhibitor	EBNA-1 inh conf	ZTA DNA inh trip
COc1ccc(-c2csc(NC(=S)NC(=O)c3cccs3)n2)cc1Br	i	i	i	i	i	nt	nt
O=C(c1cc(COc2ccc(F)cc2Cl)on1)N1CCCCCC1	i	i	i	i	i	nt	nt
O=C(COC(=O)/C=C/c1ccc([N+](=O)[O-])cc1)NC1CCCCC1	i	i	i	i	nt	nt	nt
Cc1cccc(NC(=O)c2cc(-c3cc(Cl)ccc3O)n[nH]2)c1	i	i	i	i	i	nt	nt
CCCCCCCCC[n+]1cccc2c3ccccc3ccc21	i	i	i	i	i	nt	nt
Cc1ccc2oc(-c3cccc(NC(=O)Cc4cccs4)c3)nc2c1	i	i	i	i	33.7	i	i
Cc1cc2cc(CNC(=O)c3ccc(S(=O)(=O)N4CCCC4)cc3)ccc2n1C	i	i	i	i	33.1	i	i
Cc1cccnc1NC(=O)c1ccc(S(=O)(=O)N2CCC(C)CC2)cc1	i	i	i	i	30.8	i	i
COc1ccc(NC(=O)COc2cc(C)cc(C)c2)cc1S(=O)(=O)N1CCCCC1	i	i	i	i	i	nt	nt
COc1cc(C(=O)N2CCN(C(=O)c3ccco3)CC2)c([N+](=O)[O-])cc1OC	i	i	i	i	i	nt	nt
O=C(NCc1cccs1)c1cc(-c2ccncc2)nc2ccc(Br)cc12	i	i	i	i	i	nt	nt
O=C(NCc1ccc2c(c1)OCO2)C12CN(Cc3ccccc3)CC1C(c1cccc([N+](=O)[O-])c1)=NO2 (stereo not drawn)	i	i	i	i	174.0	i	i
Cc1ccc2nc(Cl)c(/C=N/Nc3ccc(C(=O)O)cc3)cc2c1	i	i	i	i	i	nt	nt
CCN(/N=C/c1ccc(Cl)cc1)c1cc(=O)n(C)c(=O)[nH]1	i	i	i	i	37.3	i	i
O=c1[nH]cc(S(=O)(=O)N2CCN(c3cccc(C(F)(F)F)c3)CC2)c(=O)[nH]1	i	i	i	i	30.8	i	i
O=C(COC(=O)c1cc(Br)ccc1O)Nc1ccc2c(c1)OCCO2	i	i	i	i	49.4	i	i
CC1CCN(C(=O)CN2C(=O)C(C)(C)Oc3ccc(C(=O)NC(C)C)cc32)CC1	i	i	i	i	i	nt	nt
O=C1CC(NS(=O)(=O)c2cccs2)CN1c1cccc(F)c1 (stereo not drawn)	i	i	i	i	i	nt	nt
O=C(Nc1ccc2oc(-c3ccccc3)nc2c1)c1ccccc1F	i	i	i	i	34.8	i	i
CCC(=O)N1CCN(c2ccccc2NC(=O)COc2ccc(C(C)C)cc2)CC1	i	i	i	i	72.6	i	i
CC(C)(C)NC(=O)CN(CCN1CCOCC1)C(=O)CNS(=O)(=O)c1ccc(Cl)cc1	i	i	i	i	i	nt	nt
O=C(CSc1nnc(-c2ccc(Br)cc2)o1)Nc1cccc(C(=O)O)c1	i	i	i	i	i	nt	nt
O=S(=O)(NC(=NCc1ccccc1)c1ccccc1)c1ccccc1	i	i	i	i	i	nt	nt
Oc1cc(Nc2cccnc2)cc2cccnc12	nt	nt	i	nt	nt	nt	nt
Cc1ccc(NC(=O)C2C3C=CC4(O3)C2C(=O)N(CCCN2CCOCC2)C4C(=O)NC2CCCCC2)cc1Cl (stereo not drawn)	i	i	i	i	i	nt	nt
SMILES	ZTA DNA inh	LYPLA1 inh	PREPL inh	LYPLA2 counter	EBNA-1 inhibitor	EBNA-1 inh conf	ZTA DNA inh trip
CCOC(=O)c1c(C)[nH]c(C(=O)OCC(=O)Nc2ccc(OC)c(Cl)c2)c1C	i	i	i	i	94.4	31.5	i
O=C(C[n+]1cc(-c2ccccc2)n2c1CCCCC2)c1ccc(Cl)cc1	i	i	i	i	i	nt	nt
N#C/C(=C(/O)COC(=O)CSc1ccc2ccccc2c1)c1nc2ccccc2[nH]1	i	i	i	i	39.1	i	i
C[C@@H](C(=O)NC1CCN(Cc2ccccc2)CC1)N1C(=O)N2CCc3c([nH]c4ccccc34)[C@@]2(C)C1=O	i	i	i	i	i	nt	nt
O=C(NC1CCCCCC1)c1ccco1	i	i	i	i	i	nt	nt
COc1cc(-c2nc3n(n2)C(c2cccc(OC)c2OC)C2=C(CCCC2=O)N3)cc(OC)c1OC (stereo not drawn)	i	i	i	i	84.5	111.5	i
O=C(CCCN1C(=O)/C(=C/c2cccs2)SC1=S)NNC(=O)c1ccccc1O	i	i	i	i	40.1	i	i
O=C(Cn1cnc2ccccc2c1=O)Nc1nc2ccccc2s1	i	i	i	i	45.2	54.8	i
O=C(NCc1nc(-c2ccc(Cl)cc2)no1)c1ccc2c(c1)OCO2	i	i	i	i	i	nt	nt
CC(NC(=O)C(C)N1CCN(Cc2ccccc2)CC1)c1ccc(F)cc1 (stereo not drawn)	i	i	i	i	i	nt	nt
N#Cc1c(-c2cccs2)cc(C2CC2)nc1SCC(N)=O	i	i	i	i	36.0	30.7	i
Cc1ccccc1NC(=O)Cn1nc(C(=O)O)c2ccccc2c1=O	i	i	i	i	i	nt	nt
Cc1cc(=O)oc2c3c(cc(OCC(=O)N4CCC[C@H]4C(=O)O)c12)OC(C)(C)CC3	i	i	i	i	174.4	i	i
Cc1ccc(S(=O)(=O)N(C(=N)N)c2nc(N(C)C)nc(N(C)C)n2)cc1	i	i	i	i	30.6	i	i
Cc1ccc2nc(-c3cccnc3SCC(=O)N3c4ccccc4CC3C)[nH]c2c1 (stereo not drawn)	i	i	i	i	28.4	29.9	i
COc1ccc(-c2csc(NC(=S)NC(=O)c3ccc(S(=O)(=O)N(C)C)cc3)n2)cc1OC	i	i	i	i	46.2	58.7	41.5
Cc1cc(N/N=C/c2c[nH]c3ccccc23)c2ccccc2n1	i	i	i	i	i	nt	nt
O=C(Nc1cc(F)cc(F)c1)c1ccc(NCCc2ccccc2)c([N+](=O)[O-])c1	i	i	i	i	74.4	i	i
NS(=O)(=O)c1ccc(NC(=O)c2ccc(COc3ccccc3)o2)cc1	i	i	i	i	38.7	i	i
CCC1(c2ccccc2)NC(=O)N(CC(=O)NC2CCCCCC2)C1=O (stereo not drawn)	nt	nt	i	nt	nt	nt	nt
CC1(C)N=C(N)N=C(N)N1c1ccccc1	i	i	i	i	i	nt	nt
O=C(CSc1nc2ncc(Cl)cc2[nH]1)c1c[nH]c2ccccc12	i	i	i	i	31.0	i	i
COc1cccc(CN2CC(C(=O)N3CCOCC3)CCC2=O)c1 (stereo not drawn)	i	i	i	i	i	nt	nt
COc1ccccc1CNC(=O)CSC(=S)N1CCCC1	i	i	i	i	i	nt	nt
O=C(NCCCNC(=O)c1ccccc1)c1ccccc1	i	i	i	i	i	nt	nt
COc1ccc(-c2nc(SCC(=O)Nc3nccs3)c(-c3ccc(Cl)cc3)[nH]2)cc1	i	i	i	i	73.4	32.1	i
NS(=O)(=O)c1ccc(N/C=C\C(=O)c2ccc(F)cc2)cc1	i	i	i	i	i	nt	nt

Assay outcomes (PubChem)
